High-throughput results deposited in PubChem BioAssay by several laboratories.
DAX1 inh-1: DAX1 (NR0B1) inhibitors on StAR promoter, primary screen, cell-based, luminescence, SF-1 (NR5A1), full-length DAX-1; 370,000 compounds, 1.1% hits; AID 652010, 2013; HEK293T StAR-luciferase reporter, SF-1/DAX-1 repression relief; inhibition, % at 6.8 µM;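 active = inhibition above the mean over all tested compounds plus 3 SD, cut at about 3.6% in these data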;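 also: higher inhibition means more luminescence from relief of DAX-1 repression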
DAX1 inh-2: DAX1 (NR0B1) inhibitors, primary screen, cell-based, HEK293, Gal4-DAX1, luciferase luminescence | Nuclear receptor subfamily 0 group B member 1 (Homo sapiens), P51843 | inhibition, % at 6.75 µM | HEK293 Gal4-DAX1 luciferase reporter | 340,000 compounds, 0.99% hits;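 active = inhibition above the mean over all tested compounds plus 3 SD, cut at about 4.2% in these data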;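 also: inhibition shows as a rise in luminescence from relieved DAX1 repression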
Target sequence (P51843 207-470 limits assumed): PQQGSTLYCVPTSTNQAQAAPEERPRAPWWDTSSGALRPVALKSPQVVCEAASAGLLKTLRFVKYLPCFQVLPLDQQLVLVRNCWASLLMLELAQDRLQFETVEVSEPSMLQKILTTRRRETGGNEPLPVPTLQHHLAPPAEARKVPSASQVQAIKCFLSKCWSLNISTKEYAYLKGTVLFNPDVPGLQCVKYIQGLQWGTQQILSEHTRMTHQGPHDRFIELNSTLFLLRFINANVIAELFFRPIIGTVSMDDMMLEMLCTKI
hgDAF12 agonist: H. glycines DAF-12 receptor agonists, primary screen, cell-based, luminescence, HEK293, GAL4 fusion, UAS-luciferase; Nuclear hormone receptor DAF-12 (Heterodera glycines), GAL4 fusion; HEK293 GAL4-hgDAF12 UAS-luciferase reporter, agonist luminescence; normalized to butyrate control; activation, % at 6.8 µM; 370,000 compounds, 1.8% hits; AID 687014, 2013;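 active = activation above a cutoff set at the mean of all screened compounds plus 3 SD, cut at about 10% in these data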
Rev-erbA mod: modulators of Rev-erb alpha DNA binding, primary screen, biochemical, FITC-DNA, fluorescence polarization, uHTS. 370,000 compounds, 0.79% hits. activity, % at 10 µM. Rev-erbα–FITC-DNA binding, 90 min. Nuclear receptor subfamily 1 group D member 1 (Homo sapiens), P20393;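 active = activity above about 14%, limit read from the data; passing the limit was not always enough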
ssDAF-12 act: S. stercoralis DAF-12 nuclear receptor activators, primary screen, cell-based, luminescence, HEK293, GRIP1 co-expression, lit1-tk-luc; Nuclear hormone receptor DAF-12 (Strongyloides stercoralis); HEK293 ssDAF-12/GRIP1 lit1-tk-luc reporter; % of 3 µM dafachronic acid response; activation, % at 6.8 µM; 370,000 compounds, 1% hits; AID 652126, 2013;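 active = activation above the mean over all tested compounds plus 3 SD, cut at about 0.9% in these data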
hcDAF-12 act: H. contortus DAF-12 nuclear receptor activators, primary screen, cell-based, luminescence, HEK293, lit1-tk-luc reporter. HEK293 hcDAF-12 lit1-tk-luc reporter; 0% DMSO, 100% Δ7-dafachronic acid. activation, % at 6.8 µM. 370,000 compounds, 1.4% hits. AID 652067, 2013;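 active = activation above the mean of all tested compounds plus 3 SD, cut at about 5.5% in these data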
Hits are given with their value; – = inactive; · = no result given. Compounds with a hit are over-represented: about 4.8% of the library has one in this group of screens.

SMILES	DAX1 inh-1	DAX1 inh-2	hgDAF12 agonist	Rev-erbA mod	ssDAF-12 act	hcDAF-12 act
C=CCNC(=O)NC(=O)COC(=O)CNS(=O)(=O)c1ccc(F)c(F)c1F	–	5.2	–	–	–	–
C[C@@H]1CNCCN1c1ccc(N2CCS(=O)(=O)CC2)c(C#N)c1	–	·	–	–	–	–
Cc1cc(C)c(C(=O)CSc2nnc(N)s2)cc1C	–	–	–	–	–	–
COC(=O)[C@]12CCCCC=C1N(Cc1ccc(OC)cc1)C(=O)[C@@H]2CC(=O)NCc1ccc(OC)c(OC)c1	–	·	–	–	–	–
O=C(Oc1ccc2ccccc2c1Cl)N1CCCCCC1	4.1	–	–	–	–	–
CC(=O)Nc1cccc(-c2cc(C)c3cc4c(cc3n2)OCO4)c1	–	–	–	–	–	5.6
Cc1nnc2sc(-c3ccc(N(C)C)cc3)nn2c1=O	–	–	12	–	–	–
CC(=O)Nc1cccc(-c2nc3ccccc3s2)c1	–	–	11	–	–	–
COc1cccc(/C(O)=C2/C(=O)C(=O)N(CCCN3CCOCC3)C2c2ccncc2)c1 (stereo unspecified)	–	–	–	–	–	–
CCN(CC)c1cc2c(c3c1ccn3C)C1CCC2O1 (stereo unspecified)	–	·	–	–	0.9	–
CCOC(=O)CC[C@@]1(C(=O)OCC)C[C@@H](CC(=O)NCC23CC4CC(CC(C4)C2)C3)C(=O)N2CCCC=C21	–	·	–	–	–	–
O=S(=O)(c1ccccc1)n1ccc2ccccc21	–	–	–	–	–	–
COc1cc(C(=O)Nc2ccc(C)cc2)c2ccccc2n1	–	–	–	–	–	5.7
OCC(S)CS (stereo unspecified)	·	·	·	–	·	·
Cc1ccc(C=Nc2ccccc2C(N)=O)cc1	–	–	12	–	–	5.9
O=C(NCc1ccc(F)c(F)c1)C1CCCN(c2nc3ccccc3o2)C1 (stereo unspecified)	–	·	–	–	–	–
Cc1cc(C(=O)Nc2cccc(C(=O)O)c2)oc1C	–	–	10	–	–	–
CCCCOc1ccc(C(=O)NCCc2ccccc2)cc1	–	–	–	–	1.1	–
COCC(=O)N(C)[C@H]1C[C@H]2c3[nH]c4c(-c5ccc6c(c5)OCO6)cccc4c3CCN2C(=O)[C@H]1[C@H](C)O	–	·	–	–	–	–
COCCN(C(=S)Nc1cccc(C)c1C)C(C)c1ccco1 (stereo unspecified)	–	8.3	–	–	–	–
COc1ccc(-n2cnc3sc(-c4ccccc4)cc3c2=O)cc1	–	5.0	–	–	–	–
O=C(CSc1nnc(-c2ccccc2)n1-c1ccc(Cl)cc1)Nc1ccccc1-c1ccccc1	–	·	–	–	–	–
COc1ccc(-c2cc(NC(=O)Cc3c[nH]c4ccccc34)ccc2Nc2cccnc2)cc1F	–	·	–	–	–	–
O=C(Cn1ncc(N2CCCC2)c(Cl)c1=O)c1ccc(Cl)cc1	–	–	–	–	1.6	–
CCCS(=O)(=O)N1CCN(C2CCC(C)CC2)CC1 (stereo unspecified)	–	5.7	–	–	–	–
O=C(Nc1ccc(F)cc1)C(c1cc2ccccc2o1)N1CCN(C(=O)c2ccco2)CC1 (stereo unspecified)	–	·	–	–	–	–
